Experiment [1] in a line: NFAT Signaling Pathway (AID 444).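 Also: carbachol stimulus at about its EC50 of 1 µM final; % is scaled to controls: 0 for no effect and ±100 for the full control effect.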 The conditions noted are these: Jurkat NFAT-bla M1, carbachol, beta-lactamase ratio, 5 h; at 17.2 µM (top of the series) unless noted. The procedure, abridged:
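Jurkat cells with NFAT-driven β-lactamase reporter and co-expressed M1 receptor, stimulated with carbachol (final 1 uM, ~EC50), compound titration, 5 h at 37 °C. CCF4 loaded 1 h at RT; 460/530 nm ratio gave %activity and AC50.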

Experiment [2] can be described thus: Stat Signaling Pathway (AID 446).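 Also: ME-180 cervical cancer cells given 40 pM IL-6 alongside compound; SIE-controlled beta-lactamase reporter measured as 460/530 nm FRET emission ratio; % is scaled to controls: 0 for no effect and ±100 for the full control effect.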 The conditions noted are these: ME-180 (cervical carcinoma) SIE beta-lactamase reporter, IL-6 stimulated, 5 h; at 17.2 µM (top of the series) unless noted. The method in brief: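 Emission at 460 and 530 nm (excitation 405 nm) reports SIE-controlled beta-lactamase in ME-180 cells. Cells received compound with 40 pM IL-6 for 5 hrs at 37 C; data scaled between 300 pM IL-6 and 125 nM JAK-inhibitor controls.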

Experiment [3] concerns the target Glucocorticoid receptor (Homo sapiens) (UniProt P04150). The experiment can be described thus: GR-GFP Redistribution (AID 450;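 active = compounds whose dose series gives a full or clear partial fitted curve of increased nuclear translocation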; also: potency is read from the fitted curve at half-maximal effect).

A number with no mark means an inactive call. Results filed as inconclusive are left out. Calls of active or inactive are those of the source. Unless noted, calls follow the shape of the dose curve; as a rule, active = well fitted curve in either direction with a large enough effect (not every such curve was filed as active); inconclusive = small, poorly fitted or top-dose-only effect, or another doubt; inactive = flat fitted curve, though single readings scatter.

Sequence of Glucocorticoid receptor (Homo sapiens) (P04150 whole entry, looked up): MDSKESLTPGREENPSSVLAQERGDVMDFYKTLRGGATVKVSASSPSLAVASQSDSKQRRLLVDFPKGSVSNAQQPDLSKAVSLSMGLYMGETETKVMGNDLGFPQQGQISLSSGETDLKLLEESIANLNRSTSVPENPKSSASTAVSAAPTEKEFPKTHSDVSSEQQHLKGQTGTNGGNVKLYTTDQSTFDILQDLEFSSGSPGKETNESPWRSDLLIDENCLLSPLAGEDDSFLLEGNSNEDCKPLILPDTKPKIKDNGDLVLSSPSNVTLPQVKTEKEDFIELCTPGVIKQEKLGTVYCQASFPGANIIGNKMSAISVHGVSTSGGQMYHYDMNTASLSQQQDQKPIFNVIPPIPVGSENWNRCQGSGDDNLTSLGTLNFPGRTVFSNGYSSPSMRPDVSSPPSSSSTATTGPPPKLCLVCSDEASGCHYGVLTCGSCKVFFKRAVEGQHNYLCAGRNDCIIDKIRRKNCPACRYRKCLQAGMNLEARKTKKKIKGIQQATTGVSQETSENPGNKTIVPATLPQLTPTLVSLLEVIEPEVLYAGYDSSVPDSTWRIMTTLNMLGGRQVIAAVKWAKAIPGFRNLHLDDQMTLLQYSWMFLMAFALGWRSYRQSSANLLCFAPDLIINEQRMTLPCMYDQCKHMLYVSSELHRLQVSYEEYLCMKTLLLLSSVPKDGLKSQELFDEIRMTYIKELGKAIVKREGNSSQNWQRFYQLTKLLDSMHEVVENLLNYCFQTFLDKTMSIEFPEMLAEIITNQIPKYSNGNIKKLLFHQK

In the case of `CCOc1ccc(-c2nnc3sc(COc4ccccc4)nn23)cc1`, the activity change, negative = inhibition in experiment [1] is 4.76%. The activity, negative = inhibition in experiment [2] was 4.42%. Moreover, the Potency in experiment [3] was above 20.6 µM.

On to `CCOC(=O)CSc1nc(N)c2c3c(sc2n1)CCCC3`, for which, in experiment [1], the activity change, negative = inhibition is -14.4%. For the same molecule, the activity, negative = inhibition in experiment [2] is -14.2%. Further, in experiment [3], the Potency was above 20.6 µM.

As for `C=C(C)CC1N(c2cccc(OC)c2)C(=O)[C@@H]2C(C(=O)O)[C@H]3C=C[C@@]12O3` (some centres not stated), the activity change, negative = inhibition in experiment [1] is 5.5%. In experiment [2], the activity, negative = inhibition is 3.15%. Besides, the Potency in experiment [3] is above 20.6 µM.

Regarding `COCCCNc1nc2c(c(=O)[nH]c(=O)n2C)n1CC(O)COc1ccccc1` (configuration not stated), in experiment [1], the activity change, negative = inhibition is 16.9%. Also, in experiment [2], the activity, negative = inhibition was -9.93%. In experiment [3], the Potency was above 20.6 µM.

For the molecule `c1ccc(N2CCN(c3nc(-c4ccccn4)nc4ccccc34)CC2)cc1`, the activity change, negative = inhibition in experiment [1] was 0.815%. Besides, in experiment [2], the activity, negative = inhibition is -14.9%. Also, the Potency in experiment [3] is above 20.6 µM.

As for `CCn1cc(C(=O)NCc2ccco2)c(=O)c2cc(F)c(N3CCN(C(=O)c4ccco4)CC3)cc21`, the activity change, negative = inhibition in experiment [1] is -28.1%. For the same molecule, in experiment [2], the activity, negative = inhibition was -28.5%. Also, the Potency in experiment [3] is above 20.6 µM.

For `Cc1sc(-n2c(C)cc(/C=N/n3cnnc3)c2C)c(C#N)c1C`, the activity change, negative = inhibition in experiment [1] was -9.91%. Moreover, the activity, negative = inhibition in experiment [2] was -17%. Also, the Potency in experiment [3] was above 20.6 µM.

Take `CN(C)C(=O)COn1c(SCC(=O)N(C)C)nc2ccccc2c1=O`: in experiment [1], the activity change, negative = inhibition is 14.2%. Further, in experiment [2], the activity, negative = inhibition is 2.27%. Also, the Potency in experiment [3] is above 20.6 µM.

`Cc1ccc(-c2nnc(-c3ccccc3)o2)cc1Br`: in experiment [1], the activity change, negative = inhibition is -13.3%. Besides, in experiment [2], the activity, negative = inhibition was 27.2%. In addition, the Potency in experiment [3] was above 20.6 µM.

Take `COc1ccc(C(=O)N/C(N)=N/c2nc3ccccc3o2)cc1`: the activity change, negative = inhibition in experiment [1] was -19%. Also, the activity, negative = inhibition in experiment [2] is -5.99%. Also, in experiment [3], the Potency was above 20.6 µM.

`CCOc1ccc(S(=O)(=O)N(C)CCO)cc1-c1nc2c(C(C)(C)C)nn(C)c2c(=O)[nH]1`: the activity change, negative = inhibition in experiment [1] was 6.99%. In experiment [2], the activity, negative = inhibition is -3.41%. For the same molecule, the Potency in experiment [3] is above 20.6 µM.

Turning to `COc1ccc(C2/C(=C(/O)c3ccc(OC(C)C)cc3)C(=O)C(=O)N2CCCN2CCOCC2)cc1` (configuration not stated), the activity change, negative = inhibition in experiment [1] is -1.06%. Moreover, the activity, negative = inhibition in experiment [2] was -10.9%. Besides, the Potency in experiment [3] was above 20.6 µM.

Consider `CCC1(C)Cc2c(C#N)c(N)sc(=S)c2CO1` (configuration not stated), for which the activity change, negative = inhibition in experiment [1] is -12.1%. Also, in experiment [2], the activity, negative = inhibition is -10.3%. Further, the Potency in experiment [3] was above 20.6 µM.

With `C=CCOc1nc2c(c(=O)n(C)c(=O)n2C)n1Cc1ccc(Cl)cc1`, in experiment [1], the activity change, negative = inhibition is -8.76%. Besides, the activity, negative = inhibition in experiment [2] is -5.11%. In experiment [3], the Potency was above 20.6 µM.

As for `COc1cccc(N2CCN(c3ncnc4c3[nH]c3ccccc34)CC2C)c1` (configuration not stated), in experiment [1], the activity change, negative = inhibition is -139% (active). The activity, negative = inhibition in experiment [2] is -104% (active). Further, the Potency in experiment [3] is above 20.6 µM.

As for `Nc1nnc(Cc2ccc(Cl)c(Cl)c2)s1`, in experiment [1], the activity change, negative = inhibition is 2.08%. Also, in experiment [2], the activity, negative = inhibition was 4.97%. The Potency in experiment [3] is above 20.6 µM.

Take `CC(C)(C)n1cnc2cc(NS(=O)(=O)c3ccc(Br)cc3)ccc21`: in experiment [1], the activity change, negative = inhibition was -27.1%. Also, in experiment [2], the activity, negative = inhibition was -28%. In addition, the Potency in experiment [3] was above 20.6 µM.

For the molecule `Cc1nc(NCCN)c(C#N)c2c1COC(C)(C)C2`, in experiment [1], the activity change, negative = inhibition is -1.13%. Besides, in experiment [2], the activity, negative = inhibition was 7.79%. The Potency in experiment [3] is above 20.6 µM.

For `CCCCCOc1ccc(Cl)cc1CN1CCOCC1`, the activity change, negative = inhibition in experiment [1] was 4.03%. In addition, in experiment [2], the activity, negative = inhibition is 4.37%. Besides, the Potency in experiment [3] is above 20.6 µM.

For `N#CCc1nc2c3c4c(sc3ncn2n1)CCCC4`, the activity change, negative = inhibition in experiment [1] is -9.45%. In addition, the activity, negative = inhibition in experiment [2] was 5.72%. Moreover, in experiment [3], the Potency is above 20.6 µM.

Turning to `O=C(c1ccc2c3c(cccc13)C(=O)N(O)C2=O)N1CCCCC1`, the activity change, negative = inhibition in experiment [1] is 0.433%. Besides, the activity, negative = inhibition in experiment [2] was 22.1%. In experiment [3], the Potency was above 20.6 µM.

For the molecule `CCOC(=O)c1c(C)n(C)c2ccc(OC)c(NC(=O)c3cccs3)c12`, in experiment [1], the activity change, negative = inhibition is 5.2%. The activity, negative = inhibition in experiment [2] was -16.1%. Also, the Potency in experiment [3] was above 20.6 µM.

As for `CCCSc1nnc(NC(=O)Nc2ccccc2)s1`, the activity change, negative = inhibition in experiment [1] was -25.9%. Also, in experiment [2], the activity, negative = inhibition was -19.6%. Also, the Potency in experiment [3] is above 20.6 µM.

As for `Cc1cc(N/C=C/C(=O)c2cccc3ccccc23)no1`, the activity change, negative = inhibition in experiment [1] was -3.82%. Also, the activity, negative = inhibition in experiment [2] was -10.2%. In addition, the Potency in experiment [3] was above 20.6 µM.

Source of the values: PubChem BioAssay (NCATS).
